Test results from PubChem BioAssay (Tox21).
Inconclusive results are not listed. Calls of active or inactive are those of the source. Unless noted, calls follow the shape of the dose curve; as a rule, active = well fitted curve in the direction sought with a large enough effect in the repeat runs; inconclusive = weak or mixed curves; inactive = no such curve, though single readings can be large; an effect the other way counts as inactive or inconclusive.

How the values were obtained:
[1] = A CellTox Green Cytotoxicity Assay to monitor cytotoxicity in HEK293 cells - 32 hour (AID 1224881); also: nearly all actives have a fitted effect of over 40% in size
In short: (§1)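 Real-time, in one plate: 600 HEK293 cells/well with dead-cell DNA dye, pinned compound after 5 h, 37 C incubation over 40 h; viable cells give no appreciable fluorescence.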

[2] = A CellTox Green Cytotoxicity Assay to monitor cytotoxicity in HepG2 cells - 32 hour (AID 1224883); also: nearly all actives have a fitted effect of over 50% in size; also: potency is read from the fitted curve at half-maximal effect
In short: (§2)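 Cytotoxicity was tracked as dead-cell DNA fluorescence in HepG2 cells treated with test compounds at 37 C; each time-point value comes from one kinetic series spanning 0, 8, 16, 24, 32 and 40 h.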

[3] = qHTS RealTime-Glo MT Cell Viability Assay in HepG2 cells - 16 hour (AID 1224885); also: nearly all actives have a fitted effect of over 50% in size
In short: (§3)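 HepG2 suspension premixed with RealTime-Glo reagents is plated at 600 cells per well and left 5 h at 37 C/5% CO2. Compounds in DMSO then go in, and bioluminescence reflecting viable cell number is recorded over 40 h.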

[4] = qHTS RealTime-Glo MT Cell Viability Assay in HEK293 cells - 24 hour (AID 1224886); also: top concentration of the series differs between compounds; nearly all actives have a fitted effect of over 50% in size
In short: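 Reads taken at 0, 8, 16, 24, 32 and 40 h from the same wells. HEK293 cells (600/well) carried RealTime-Glo reagents from seeding, with compound added after a 5 h settle at 37 C.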

[5] = qHTS RealTime-Glo MT Cell Viability Assay in HEK293 cells - 8 hour (AID 1224887); also: top concentration of the series differs between compounds; nearly all actives have a fitted effect of over 50% in size
In short: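 Kinetic, non-lysing viability readout. Seed HEK293 (600/well) with reagent, incubate 5 h at 37 C/5% CO2, pin 23 nL compound in DMSO, incubate at 37 C, read luminescence at 0, 8, 16, 24, 32, 40 h.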

[6] = A CellTox Green Cytotoxicity Assay to monitor cytotoxicity in HEK293 cells - 16 hour (AID 1224888); also: nearly all actives have a fitted effect of over 35% in size
In short: as §1

[7] = qHTS RealTime-Glo MT Cell Viability Assay in HepG2 cells - 0 hour (AID 1224889); also: nearly all actives have a fitted effect of over 50% in size
In short: as §3

[8] = qHTS assay to identify small molecule antagonists of the estrogen receptor alpha (ER-alpha) signaling pathway using the BG1 cell line in the presence of 0.1 nM 17-beta-estradiol - cell viability counter screen (AID 1259241); also: nearly all actives have a fitted effect of over 40% in size; also: potency is read from the fitted curve at half-maximal effect
In short: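 Estradiol-stimulated (0.1 nM) VM7Luc4E2 cells exposed to compounds 22 hr; viability measured by fluorescence of cleaved CellTiter-Fluor substrate after 30 min.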

[9] = qHTS assay to identify small molecule antagonists of the androgen receptor (AR) signaling pathway using the MDA cell line in the presence of 0.5 nM R1881 - cell viability counter screen (AID 1259242); also: nearly all actives have a fitted effect of over 45% in size
In short: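 Cells seeded at 3,000/well and allowed 5 hr at 37C, 0% CO2 before compound transfer and R1881 (0.5 nM final) addition; 16 hr later, live-cell protease fluorescence indicated cytotoxicity.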

[10] = target: Estrogen receptor (Homo sapiens) (UniProt P03372); test: qHTS assay to identify small molecule antagonists of the estrogen receptor alpha (ER-alpha) signaling pathway using the BG1 cell line in the presence of 0.1 nM 17-beta-estradiol (AID 1259244); also: nearly all actives have a fitted effect of over 50% in size
In short: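 Luciferase signal from VM7Luc4E2 ERE-reporter cells, co-dosed with test compound and 0.1 nM final 17beta-estradiol for 22 h, read with ONE-Glo.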

[11] = qHTS assay to identify small molecule HDAC inhibitors (AID 1259364); also: potency is read from the fitted curve at half-maximal effect;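 also: wild-type HCT-116 cells with endogenous class I/II HDAC activity; nearly all actives have a fitted effect of over 45% in size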; as to activity change, negative = inhibition: top concentration of the series differs between compounds
In short: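 HCT-116 wt cells, 1,500/well, overnight attach. Compounds (DMSO) 2 h, 37 °C. HDAC-Glo I/II, 30 min RT. Luminescence.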

[12] = qHTS assay to identify small molecule HDAC inhibitors - cell viability counter screen (AID 1259365)
In short: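 After overnight seeding at 1,500 cells per well, wild-type HCT-116 cultures took up compounds in DMSO for 2hr at 37 C. Viable cell content came from luminescence with CellTiter-Glo.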

[13] = qHTS assay to identify small molecule agonists of the sonic hedgehog signaling (Shh) pathway - cell viability counter screen (AID 1259366); also: nearly all actives have a fitted effect of over 50% in size; also: potency is read from the fitted curve at half-maximal effect
In short: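 Same-well cytotoxicity read. Gli1-Luc reporter 3T3 cells; compounds 24hr, 37C/5% CO2; CellTiter-Fluor fluorescence.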

[14] = qHTS assay to identify small molecule antagonists of the sonic hedgehog signaling (Shh) pathway - cell viability counter screen (AID 1259367); also: nearly all actives have a fitted effect of over 55% in size; also: potency is read from the fitted curve at half-maximal effect
In short: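 Cytotoxicity was assessed in parallel with Shh reporter activity by measuring live-cell protease fluorescence (CellTiter-Fluor) in NIH/3T3 cells stably carrying Gli1-Luc, treated with compound under conditioned medium stimulation for 23 hr plus 1 hr reagent incubation.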

[15] = qHTS assay to identify small molecule agonists of the sonic hedgehog signaling (Shh) pathway (AID 1259368; calls by dose curve;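 also: NIH/3T3-derived 3T3Gli1-Luc cells carrying a stable Gli1-driven firefly luciferase reporter; series mostly up to about 92 µM; nearly all actives have a fitted effect of over 15% in size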)
In short: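 Following a 24 hr incubation with DMSO-dissolved compounds at 37 C, 5% CO2, Gli1-Luc NIH/3T3-derived cells received luciferase reagent for 30 min at room temperature prior to luminescence measurement.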

[16] = A CellTox Green Cytotoxicity Assay to monitor cytotoxicity in HEK293 cells - 8 hour (AID 1224884); also: nearly all actives have a fitted effect of over 35% in size
In short: as §1

[17] = A CellTox Green Cytotoxicity Assay to monitor cytotoxicity in HepG2 cells - 8 hour (AID 1224890); also: nearly all actives have a fitted effect of over 45% in size
In short: as §2

[18] = target: Androgen receptor (Homo sapiens) (UniProt P10275); test: qHTS assay to identify small molecule antagonists of the androgen receptor (AR) signaling pathway using the MDA cell line in the presence of 0.5 nM R1881 (AID 1259243); also: nearly all actives have a fitted effect of over 50% in size
In short: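 Luminescence from an AR/GR-responsive MMTV-luciferase construct in MDA-kb2 breast carcinoma cells, read 30 min after ONE-Glo, following 16 hr co-treatment with compounds and 0.5 nM R1881.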

[19] = qHTS assay to identify small molecule phospholipidosis (PLD) inducers (AID 1259344; active = well fitted curve in the direction sought with a large enough effect; an effect the other way counts as inactive or inconclusive)
In short: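 Cells (HepG2, 900 per well) attach for 4 h, receive LipidTOX Red and compound together, incubate 24 h at 37 C, are fixed 30 min with paraformaldehyde/Hoechst, then imaged at one site per well.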

[20] = A CellTox Green Cytotoxicity Assay to monitor cytotoxicity in HepG2 cells - 0 hour (AID 1224882); also: nearly all actives have a fitted effect of over 35% in size
In short: as §2
% is scaled to controls: 0 for no effect and ±100 for the full control effect.

Estrogen receptor (Homo sapiens), sequence (P03372 whole entry, looked up): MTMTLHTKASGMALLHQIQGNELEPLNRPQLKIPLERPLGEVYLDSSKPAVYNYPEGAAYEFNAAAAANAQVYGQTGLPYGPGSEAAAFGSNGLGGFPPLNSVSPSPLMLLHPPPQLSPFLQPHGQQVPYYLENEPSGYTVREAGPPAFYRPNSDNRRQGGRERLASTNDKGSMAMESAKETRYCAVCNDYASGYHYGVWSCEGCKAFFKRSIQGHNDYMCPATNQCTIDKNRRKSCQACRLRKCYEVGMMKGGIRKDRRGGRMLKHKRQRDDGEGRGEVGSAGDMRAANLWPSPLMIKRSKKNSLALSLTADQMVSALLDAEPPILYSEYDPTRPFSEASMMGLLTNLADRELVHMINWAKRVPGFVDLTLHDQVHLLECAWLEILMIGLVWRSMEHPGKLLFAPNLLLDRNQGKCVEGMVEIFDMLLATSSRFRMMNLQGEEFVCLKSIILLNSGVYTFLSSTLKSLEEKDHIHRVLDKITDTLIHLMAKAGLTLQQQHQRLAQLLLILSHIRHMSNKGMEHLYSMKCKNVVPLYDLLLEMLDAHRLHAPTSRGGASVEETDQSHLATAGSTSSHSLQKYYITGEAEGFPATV
Androgen receptor (Homo sapiens), sequence (P10275 whole entry, looked up): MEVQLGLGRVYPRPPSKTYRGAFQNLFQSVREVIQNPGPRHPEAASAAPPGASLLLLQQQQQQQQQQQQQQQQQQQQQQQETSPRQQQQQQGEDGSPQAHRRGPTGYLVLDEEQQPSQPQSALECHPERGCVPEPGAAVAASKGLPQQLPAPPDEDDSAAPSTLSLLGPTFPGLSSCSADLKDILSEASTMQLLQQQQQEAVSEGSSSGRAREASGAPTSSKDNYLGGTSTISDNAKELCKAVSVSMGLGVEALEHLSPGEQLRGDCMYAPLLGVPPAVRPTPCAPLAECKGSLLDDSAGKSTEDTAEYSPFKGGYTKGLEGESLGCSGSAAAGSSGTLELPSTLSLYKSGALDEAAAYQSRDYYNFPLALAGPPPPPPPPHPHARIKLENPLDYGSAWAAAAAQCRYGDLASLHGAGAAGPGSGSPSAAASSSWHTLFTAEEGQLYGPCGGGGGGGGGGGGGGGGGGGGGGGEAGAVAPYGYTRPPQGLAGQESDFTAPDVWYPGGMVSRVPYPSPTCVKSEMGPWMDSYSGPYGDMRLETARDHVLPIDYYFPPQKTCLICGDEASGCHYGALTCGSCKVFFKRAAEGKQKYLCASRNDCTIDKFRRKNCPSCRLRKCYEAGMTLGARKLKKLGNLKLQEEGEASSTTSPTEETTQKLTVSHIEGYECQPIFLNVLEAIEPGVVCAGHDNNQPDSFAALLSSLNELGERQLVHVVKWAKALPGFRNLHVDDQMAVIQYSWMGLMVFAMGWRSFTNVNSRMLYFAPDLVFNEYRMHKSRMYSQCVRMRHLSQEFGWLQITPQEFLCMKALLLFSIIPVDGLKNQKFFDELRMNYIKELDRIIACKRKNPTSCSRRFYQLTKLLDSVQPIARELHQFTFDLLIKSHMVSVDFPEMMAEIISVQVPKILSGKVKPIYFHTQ

Brc1c2ccccc2c(Br)c2ccccc12
inactive: cytotoxicity increase [1] -2.57% [at 6.97 µM] | cytotoxicity increase [2] 2.42% [at 6.97 µM] | activity change, negative = cytotoxic [3] -0.25% [at 6.97 µM] | activity change, negative = cytotoxicity [4] 1.98% [at 6.97 µM] | activity change, negative = cytotoxicity [5] -3.92% [at 6.97 µM] | activity change [6] -0.0109% [at 6.97 µM, active compounds read high] | activity change, negative = cytotoxicity [7] 2.26% [at 6.97 µM] | activity change, negative = cytotoxicity [8] 3.89% [at 8.39 µM] | viability change, negative = cytotoxic [9] 2.88% [at 8.39 µM] | activity change, negative = inhibition [10] 0.899% [at 8.39 µM] | activity change, negative = inhibition [11] 3.07% [at 8.39 µM] | activity change, negative = cytotoxicity [12] 1.69% [at 8.39 µM] | viability change, negative = cytotoxic [13] 2.56% [at 8.39 µM] | viability change, negative = cytotoxic [14] -7.11% [at 8.39 µM] | activity change [15] -0.511% [at 8.39 µM]

O=[N+]([O-])c1ccc(NCCO)c(OCCO)c1
active: Potency [8] 54.5 µM | Potency [13] 24.4 µM | Potency [14] 30.7 µM
inactive: Potency [1] | Potency [2] | Potency [16] | Potency [3] | Potency [4] | Potency [5] | Potency [6] | Potency [17] | Potency [18] | Potency [11] | Potency [12] | outcome [15]

COCC(C)OC(C)=O (stereo not drawn)
inactive: Potency [1] | Potency [2] | Potency [16] | Potency [3] | Potency [4] | Potency [5] | Potency [6] | Potency [7] | Potency [17] | Potency [8] | Potency [9] | Potency [11] | Potency [12] | Potency [13] | Potency [14] | outcome [15]

C=C1[C@H]2CC[C@@H]3[C@H]2C(C)(C)CCC[C@]13C
inactive: Potency [1] | Potency [2] | Potency [16] | Potency [3] | Potency [4] | Potency [5] | Potency [6] | Potency [7] | Potency [17] | Potency [8] | Potency [9] | Potency [10] | Potency [11] | Potency [12] | Potency [13] | Potency [14] | outcome [15]

O=[N+]([O-])c1ccc2[nH]ncc2c1
inactive: Potency [1] | Potency [2] | Potency [16] | Potency [3] | Potency [4] | Potency [5] | Potency [6] | Potency [7] | Potency [17] | Potency [9] | Potency [10] | Potency [11] | Potency [12] | Potency [13] | Potency [14] | outcome [15]

C/C=C(/C(=C/C)c1ccc(OC(C)=O)cc1)c1ccc(OC(C)=O)cc1
inactive: Potency [1] | Potency [2] | Potency [16] | Potency [4] | Potency [5] | Potency [6] | Potency [7] | Potency [8] | Potency [9] | Potency [11] | Potency [12] | Potency [13] | Potency [14] | outcome [15]

C[N+](C)(C)CCOC(=O)CCC(=O)OCC[N+](C)(C)C
inactive: Potency [1] | Potency [2] | Potency [16] | Potency [4] | Potency [5] | Potency [6] | Potency [7] | Potency [17] | Potency [8] | Potency [9] | Potency [10] | Potency [19] | Potency [11] | Potency [12] | Potency [13] | Potency [14] | outcome [15]

CCOC(=O)NCCOc1ccc(Oc2ccccc2)cc1
inactive: Potency [1] | Potency [2] | Potency [16] | Potency [3] | Potency [6] | Potency [7] | Potency [17] | Potency [8] | Potency [11] | Potency [12] | Potency [13] | Potency [14] | outcome [15]

C=CCOC(=O)CCC1CCCCC1
inactive: Potency [1] | Potency [20] | Potency [3] | Potency [4] | Potency [5] | Potency [6] | Potency [7] | Potency [17] | Potency [8] | Potency [9] | Potency [11] | Potency [12] | Potency [13] | Potency [14] | outcome [15]

O=C(NCCO[N+](=O)[O-])c1cccnc1
inactive: Potency [1] | Potency [2] | Potency [16] | Potency [3] | Potency [5] | Potency [6] | Potency [7] | Potency [17] | Potency [8] | Potency [9] | Potency [19] | Potency [11] | Potency [12] | Potency [13] | Potency [14] | outcome [15]

CC(=O)c1ccc2c(c1)N(CCCN1CCC(CCO)CC1)c1ccccc1S2
inactive: Potency [20] | Potency [16] | Potency [3] | Potency [6] | Potency [7] | Potency [17] | Potency [10] | Potency [19] | Potency [11] | Potency [12] | outcome [15]
active: Potency [2] 23.9 µM | Potency [13] 11.9 µM

CCn1cc(C(=O)O)c(=O)c2cnc(N3CCNCC3)nc21
inactive: Potency [20] | Potency [2] | Potency [16] | Potency [3] | Potency [5] | Potency [6] | Potency [7] | Potency [17] | Potency [9] | Potency [19] | Potency [11] | Potency [12] | Potency [13] | Potency [14] | outcome [15]

CCOC(=O)c1cccnc1
inactive: Potency [20] | Potency [2] | Potency [16] | Potency [3] | Potency [4] | Potency [6] | Potency [17] | Potency [9] | Potency [10] | Potency [19] | Potency [11] | Potency [12] | Potency [13] | Potency [14] | outcome [15]

NCC(=O)O
inactive: cytotoxicity [20] 6.15% [at 15.8 µM] | cytotoxicity increase [2] 1.6% [at 15.8 µM] | cytotoxicity increase [16] 12.2% [at 15.8 µM] | activity change, negative = cytotoxic [3] 8.2% [at 15.8 µM] | activity change, negative = cytotoxicity [4] 3.07% [at 15.8 µM] | activity change, negative = cytotoxicity [5] 10.2% [at 15.8 µM] | activity change [6] -1.23% [at 15.8 µM, active compounds read high] | activity change, negative = cytotoxicity [7] 5.3% [at 15.8 µM] | activity change, negative = cytotoxicity [8] -1.87% [at 19 µM] | viability change, negative = cytotoxic [9] -5.8% [at 19 µM] | Potency [19] | activity change, negative = inhibition [11] -0.526% [at 19 µM] | activity change, negative = cytotoxicity [12] 4.81% [at 19 µM] | viability change, negative = cytotoxic [13] -1.71% [at 19 µM] | viability change, negative = cytotoxic [14] 1.33% [at 19 µM] | activity change [15] -0.0794% [at 18.9 µM]

CCCCC
active: Potency [11] 1.69 µM
inactive: Potency [20] | Potency [2] | Potency [16] | Potency [3] | Potency [4] | Potency [5] | Potency [7] | Potency [17] | Potency [8] | Potency [9] | Potency [19] | Potency [12] | Potency [13] | outcome [15]
